Experimental findings from PubChem BioAssay AID651650 (Sanford-Burnham Center for Chemical Genomics, 2012) are described below.

In this test the target is Neuropilin-1 (Homo sapiens) (UniProt O14786). Briefly: blockers of CendR peptide binding to NRP-1 – biochemical, FP and AlphaScreen panel, dose response (AID 651650). The note with it: NRP-1 b1b2 / RPARPAR peptide binding, FP or AlphaScreen; run 1, at 100 µM (top of the series).
Chain of Neuropilin-1 (Homo sapiens) (O14786 whole entry, looked up): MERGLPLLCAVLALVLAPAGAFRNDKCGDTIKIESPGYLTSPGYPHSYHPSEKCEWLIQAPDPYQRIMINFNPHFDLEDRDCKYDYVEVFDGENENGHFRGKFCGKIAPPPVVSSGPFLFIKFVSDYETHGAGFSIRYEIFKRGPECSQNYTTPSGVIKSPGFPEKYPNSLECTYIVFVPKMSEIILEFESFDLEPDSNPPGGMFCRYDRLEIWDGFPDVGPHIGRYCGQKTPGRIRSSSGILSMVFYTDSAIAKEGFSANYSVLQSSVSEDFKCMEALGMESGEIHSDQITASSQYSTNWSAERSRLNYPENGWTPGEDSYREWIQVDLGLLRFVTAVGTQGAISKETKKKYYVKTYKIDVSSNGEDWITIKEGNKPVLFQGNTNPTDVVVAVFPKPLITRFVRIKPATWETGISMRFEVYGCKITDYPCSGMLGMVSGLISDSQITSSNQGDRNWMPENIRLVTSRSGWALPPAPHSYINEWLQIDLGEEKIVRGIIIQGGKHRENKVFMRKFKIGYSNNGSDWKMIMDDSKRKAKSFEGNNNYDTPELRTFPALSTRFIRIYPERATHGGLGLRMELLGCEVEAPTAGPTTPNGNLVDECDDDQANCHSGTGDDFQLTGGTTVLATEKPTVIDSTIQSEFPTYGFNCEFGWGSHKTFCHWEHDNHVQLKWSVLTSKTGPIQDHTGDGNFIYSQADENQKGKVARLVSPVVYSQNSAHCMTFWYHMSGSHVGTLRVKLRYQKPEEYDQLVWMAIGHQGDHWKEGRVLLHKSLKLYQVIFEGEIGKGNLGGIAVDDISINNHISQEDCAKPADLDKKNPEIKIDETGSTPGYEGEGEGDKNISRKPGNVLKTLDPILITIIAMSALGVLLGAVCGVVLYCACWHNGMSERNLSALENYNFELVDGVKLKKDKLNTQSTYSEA
`CCO[C@@H]1OC(C(=O)NCc2ccccc2)=C[C@H](c2ccc(Br)cc2)[C@H]1CCCO`: the inhibition came out at 102%.
Regarding `Cc1ccccc1NC(=O)c1cccc(NC(=O)CCC(=O)O)c1`, the inhibition was determined as 28.1%.
To `CC(C)(C)OC(=O)N1CCN(C(=O)c2[nH]cnc2C(=O)NCc2ccccc2)CC1` belongs 34.4%; to `O=C(COc1ccc(Br)cc1CO)Nc1ccc(F)cc1`, -9.04%.
Next, `COc1ccc(C2CC(C(F)(F)F)n3nc(C(=O)O)c(Cl)c3N2)cc1OC` (stereo not drawn): 46.4%.
Consider `COc1ccc(Cn2c3ccc(OC)cc3c3nc4ccccc4nc32)cc1`, for which the inhibition stood at 78.8%.
Regarding `COc1cc(OC)nc(NC(=O)COC(=O)c2cccc(Cl)c2)n1`, the inhibition worked out at 98.8%.
Next, `O=C(NC1CC1)c1ccc(COc2ccc(F)cc2)o1`: 23.1%.
Next, `NC(=O)c1c(NC(=O)C(=O)N2CCOCC2)sc2c1CCCC2`: 16.2%; `Cc1ccccc1Nc1cc(=O)oc2ccccc12`: 5.19%; `COc1ccc(NC(=O)C(C)Sc2ccccc2)cc1` (stereo not drawn): 13.5%.
Next, `Clc1nc(-c2ccccn2)nc2scc(-c3ccccc3)c12`: 7.99%.
Take `Cc1ccnc(N2CCC(C(=O)Nc3ccc4c(c3)OCCO4)CC2)n1`: the inhibition was 41.7%.
To `CCCCn1nnnc1C(c1cc2ccccc2o1)N(C)Cc1ccc(Cl)c(Cl)c1` (stereo not drawn) belongs 104%.
Turning to `CCOC(=O)N1CCN(C(=O)c2cc(COc3ccc(OC)cc3Cl)on2)CC1`, the inhibition stood at 37.8%.
As to `C=C1CCN([C@@H](CC(C)C)C(=O)NCCC(C)C)S(=O)(=O)c2ccccc21`, the inhibition came to 35.9%.
Next, `Cc1ccc(Cn2c(C(C)Nc3nc(-c4ccc(Cl)c([N+](=O)[O-])c4)cs3)nc3cc(C(F)(F)F)ccc32)cc1` (stereo not drawn): 41.6%; `c1cc(CNc2ccc3c(c2)OCO3)ccn1`: 27.1%; `Cc1ccc2cc(CN(c3ccccc3C)S(=O)(=O)c3ccccc3)c(=O)[nH]c2c1`: 41.9%.
As to `CCOc1ccc(C2CC(c3ccc(CC)cc3)n3nc(N)nc3N2)cc1` (stereo not drawn), the inhibition is 4.44%.
Take `CC(O)(c1cccnc1)c1nc(/C=C/c2ccccc2)cs1` (stereo not drawn): the inhibition came to 42.6%.
Next, `CC(=O)Nc1ccc2nc3c(=O)n(C)c(=O)n(C)c3nc2c1`: 84.8%; `C=C1CCN(C(C(=O)OC)C(C)C)S(=O)(=O)c2ccc(F)cc21` (stereo not drawn): 68%.
Next, `O=C1c2cc([N+](=O)[O-])cc3cc([N+](=O)[O-])cc(c23)C(=O)N1c1ccccn1`: 17.2%.
In the case of `COc1cccc(C(=O)N2N=C(c3ccccc3)CC2(O)C(F)(F)F)c1` (stereo not drawn), the inhibition came out at 35.9%.
On to `OCCC1CCCCN1CC(O)COCc1ccc(Cl)cc1` (stereo not drawn), for which the inhibition was 22.3%.
On to `CC1CCC(NC(=O)CSc2nncn2C)CC1` (stereo not drawn), for which the inhibition is 19.2%.
Next, `Cc1ccc(NNS(=O)(=O)c2ccc(C)cc2)cc1`: 16.2%; `COc1ccc2c(c1OC)CN1CCc3cc4c(cc3[C@@H]1[C@@H]2O)OCO4`: -3.65%.
As for `Cc1ccc(C(=O)O)cc1NC(=O)Nc1cccc2ccccc12`, the inhibition amounted to 30.6%.
As to `O=C(NCCOC(=O)c1ccccc1)c1ccccc1`, the inhibition amounted to 72.3%.
To `COc1ccc(Cl)cc1S(=O)(=O)N1CCN(CC(=O)C(C)(C)C)CC1` belongs -4.16%; to `CCC(=O)Nc1cc2c3c(c1)CCC(=O)N3CCC2`, 101%.
`CC(=O)OC[C@@H]1CN(Cc2cccc(C(F)(F)F)c2)C[C@H](n2cnc3c(NCc4ccco4)ncnc32)O1`: the inhibition stood at 54.5%.
To `Cn1c(=NC(=O)COc2ccccc2)sc2ccccc21` belongs -1.2%; to `COC(=O)C[C@H]1c2cc(F)ccc2S(=O)(=O)N1C(C)C`, 29.9%; to `Cc1csc(NC(C)c2nc3cc(C(F)(F)F)ccc3n2CCOCCO)n1` (stereo not drawn), 20%.
Next, `CCn1cc(C(=O)N2CCN(C(=O)c3ccco3)CC2)c2cc(OC)c(OC)cc2c1=O`: 77.9%.
